Measurements reported in PMC7862700, “An all-to-all approach to the identification of sequence-specific readers for epigenetic DNA modifications on cytosine”.

Columns and labels:
Experiment in all cases: DAPPL (digital affinity profiling via proximity ligation, sequencing); 10 mM Tris-HCl pH 7.5, 50 mM NaCl, 1 mM DTT, 4% glycerol, room temperature, 30 min; GST-TFs on glutathione beads, 16-mer random dsDNA library, 0.1% formaldehyde crosslink after washing; high values mean tight binding
Conditions in all cases: protein: recombinant; tags: N-terminal GST; dsDNA, one strand shown
ERF = target: T1, ERF (Homo sapiens, UniProt P50548 1-548)
T1 sequence: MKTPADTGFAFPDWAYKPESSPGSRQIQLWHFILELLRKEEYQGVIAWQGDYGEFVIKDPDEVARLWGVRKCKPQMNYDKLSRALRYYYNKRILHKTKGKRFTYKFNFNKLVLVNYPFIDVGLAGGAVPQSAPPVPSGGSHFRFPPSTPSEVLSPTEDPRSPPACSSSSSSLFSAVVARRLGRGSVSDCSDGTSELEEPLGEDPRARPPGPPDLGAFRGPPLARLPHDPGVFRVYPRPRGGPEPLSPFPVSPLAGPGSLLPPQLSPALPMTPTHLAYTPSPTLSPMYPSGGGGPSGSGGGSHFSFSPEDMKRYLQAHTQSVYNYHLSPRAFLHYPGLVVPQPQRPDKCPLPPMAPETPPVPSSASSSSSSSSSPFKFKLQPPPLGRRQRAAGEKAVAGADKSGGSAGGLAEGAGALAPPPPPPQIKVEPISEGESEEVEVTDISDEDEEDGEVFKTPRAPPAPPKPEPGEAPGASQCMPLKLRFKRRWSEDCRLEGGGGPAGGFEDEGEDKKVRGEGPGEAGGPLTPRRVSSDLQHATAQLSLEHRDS
How it was run: (§1)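 Beads coated with glutathione captured GST-fused human transcription factors that had been expressed in yeast, and the factors were then given DNA barcodes and pooled with a tag-only sample. The pools were incubated with 200 nmole of a random double-stranded 16-mer DNA library in Tris/NaCl/DTT/glycerol buffer for 30 min at room temperature, washed, crosslinked with 0.1% formaldehyde and proximity-ligated with BsaI/T4 ligase at 37 °C for 1 h. PCR amplification and Illumina NextSeq500 sequencing came last. Binding signal is each hexamer's read frequency for a factor divided by its frequency for the tag-only sample.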

ETV3L = target: T2, ETV3L (Homo sapiens, UniProt Q6ZN32 1-361)
T2 sequence: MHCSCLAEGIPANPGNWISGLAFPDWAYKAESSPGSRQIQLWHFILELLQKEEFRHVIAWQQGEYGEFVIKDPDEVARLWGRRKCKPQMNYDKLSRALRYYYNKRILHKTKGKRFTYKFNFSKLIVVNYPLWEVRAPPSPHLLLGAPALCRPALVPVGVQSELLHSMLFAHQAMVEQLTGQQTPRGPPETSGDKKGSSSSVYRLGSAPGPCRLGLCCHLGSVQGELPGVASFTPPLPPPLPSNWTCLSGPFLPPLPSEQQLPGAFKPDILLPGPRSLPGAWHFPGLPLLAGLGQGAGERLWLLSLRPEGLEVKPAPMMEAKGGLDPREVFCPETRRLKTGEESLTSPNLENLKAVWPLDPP
How it was run: as §1

ETS2 = target: T3, ETS2 (Homo sapiens, UniProt P15036 1-469)
T3 sequence: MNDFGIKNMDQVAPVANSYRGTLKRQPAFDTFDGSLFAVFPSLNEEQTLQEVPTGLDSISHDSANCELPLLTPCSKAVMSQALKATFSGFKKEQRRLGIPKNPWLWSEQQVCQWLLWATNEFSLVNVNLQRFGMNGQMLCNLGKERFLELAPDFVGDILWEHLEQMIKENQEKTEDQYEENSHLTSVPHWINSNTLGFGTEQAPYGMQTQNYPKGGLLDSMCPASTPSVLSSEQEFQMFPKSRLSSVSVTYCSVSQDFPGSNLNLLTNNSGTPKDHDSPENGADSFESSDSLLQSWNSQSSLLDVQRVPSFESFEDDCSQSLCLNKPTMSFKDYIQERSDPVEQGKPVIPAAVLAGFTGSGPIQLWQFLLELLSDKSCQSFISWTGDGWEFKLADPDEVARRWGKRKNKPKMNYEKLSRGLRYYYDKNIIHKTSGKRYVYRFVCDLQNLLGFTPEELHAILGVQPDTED
How it was run: as §1

SPDEF = target: T4, SPDEF (Homo sapiens, UniProt O95238 1-335)
T4 sequence: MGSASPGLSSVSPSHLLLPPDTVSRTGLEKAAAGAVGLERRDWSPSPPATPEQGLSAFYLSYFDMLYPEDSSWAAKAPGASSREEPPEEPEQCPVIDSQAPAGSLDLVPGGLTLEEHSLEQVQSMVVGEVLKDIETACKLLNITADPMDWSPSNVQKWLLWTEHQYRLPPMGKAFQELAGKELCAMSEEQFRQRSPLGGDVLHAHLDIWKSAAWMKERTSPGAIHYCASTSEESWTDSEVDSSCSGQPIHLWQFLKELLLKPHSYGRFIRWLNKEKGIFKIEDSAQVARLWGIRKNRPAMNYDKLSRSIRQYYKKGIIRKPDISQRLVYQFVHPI
How it was run: as §1

ETV7 = target: T5, ETV7 (Homo sapiens, UniProt Q9Y603 1-341)
T5 sequence: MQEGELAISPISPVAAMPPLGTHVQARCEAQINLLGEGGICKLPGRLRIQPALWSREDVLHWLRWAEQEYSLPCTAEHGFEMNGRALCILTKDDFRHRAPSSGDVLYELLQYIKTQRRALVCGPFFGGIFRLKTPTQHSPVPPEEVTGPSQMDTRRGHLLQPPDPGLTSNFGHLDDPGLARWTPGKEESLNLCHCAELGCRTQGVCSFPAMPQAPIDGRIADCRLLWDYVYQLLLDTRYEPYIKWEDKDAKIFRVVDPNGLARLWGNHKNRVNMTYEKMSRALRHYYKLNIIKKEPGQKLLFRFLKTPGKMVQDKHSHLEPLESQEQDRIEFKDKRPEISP
How it was run: as §1

ELF5 = target: T6, ELF5 (Homo sapiens, UniProt Q9UKW6-2 1-255)
T6 sequence: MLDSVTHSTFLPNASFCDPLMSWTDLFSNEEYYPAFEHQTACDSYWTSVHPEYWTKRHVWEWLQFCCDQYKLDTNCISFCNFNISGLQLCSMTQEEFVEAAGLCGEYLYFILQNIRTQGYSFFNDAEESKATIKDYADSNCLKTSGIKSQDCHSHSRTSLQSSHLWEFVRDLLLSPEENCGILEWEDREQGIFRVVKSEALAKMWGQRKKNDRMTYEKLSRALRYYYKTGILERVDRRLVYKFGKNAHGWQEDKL
How it was run: as §1

ETV3 = target: T7, ETV3 (Homo sapiens, UniProt P41162-2 1-143)
T7 sequence: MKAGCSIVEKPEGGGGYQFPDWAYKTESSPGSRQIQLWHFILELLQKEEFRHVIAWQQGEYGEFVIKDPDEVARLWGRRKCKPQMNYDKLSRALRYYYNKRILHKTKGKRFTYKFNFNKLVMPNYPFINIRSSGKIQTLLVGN
How it was run: as §1

ETV6 = ETV6 (Homo sapiens, UniProt P41212 1-452)
How it was run: as §1

ETV6, sequence (P41212 whole entry): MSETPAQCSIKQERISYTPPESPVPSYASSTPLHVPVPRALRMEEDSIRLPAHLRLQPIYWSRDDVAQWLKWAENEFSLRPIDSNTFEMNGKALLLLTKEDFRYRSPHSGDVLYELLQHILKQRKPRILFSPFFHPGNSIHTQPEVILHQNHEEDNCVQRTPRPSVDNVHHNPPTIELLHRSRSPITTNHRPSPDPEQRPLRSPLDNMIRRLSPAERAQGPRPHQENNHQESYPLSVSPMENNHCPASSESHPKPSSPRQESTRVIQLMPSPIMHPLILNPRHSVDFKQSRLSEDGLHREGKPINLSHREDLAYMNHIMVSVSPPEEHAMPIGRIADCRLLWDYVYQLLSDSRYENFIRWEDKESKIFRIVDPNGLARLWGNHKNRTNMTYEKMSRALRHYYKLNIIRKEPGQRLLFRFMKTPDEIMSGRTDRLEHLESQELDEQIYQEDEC

Sequence | binding signal (ERF) | binding signal (ETV3L) | binding signal (ETS2) | binding signal (SPDEF) | binding signal (ETV7) | binding signal (ELF5) | binding signal (ETV3) | binding signal (ETV6)
AATTTG | 1.28 fold enrichment (6-mer frequency, TF over GST control) | 1.3 fold enrichment (6-mer frequency, TF over GST control) | 1.32 fold enrichment (6-mer frequency, TF over GST control) | 1.24 fold enrichment (6-mer frequency, TF over GST control) | 1.38 fold enrichment (6-mer frequency, TF over GST control) | 1.33 fold enrichment (6-mer frequency, TF over GST control) | 1.39 fold enrichment (6-mer frequency, TF over GST control) | 1.22 fold enrichment (6-mer frequency, TF over GST control)
GGAAAA | 1.12 fold enrichment (6-mer frequency, TF over GST control) | 1.31 fold enrichment (6-mer frequency, TF over GST control) | 1.27 fold enrichment (6-mer frequency, TF over GST control) | 1.12 fold enrichment (6-mer frequency, TF over GST control) | 1.26 fold enrichment (6-mer frequency, TF over GST control) | 1.67 fold enrichment (6-mer frequency, TF over GST control) | 1.31 fold enrichment (6-mer frequency, TF over GST control) | 1.53 fold enrichment (6-mer frequency, TF over GST control)
ACCACT | 1.22 fold enrichment (6-mer frequency, TF over GST control) | 1.36 fold enrichment (6-mer frequency, TF over GST control) | 1.29 fold enrichment (6-mer frequency, TF over GST control) | 1.25 fold enrichment (6-mer frequency, TF over GST control) | 1.24 fold enrichment (6-mer frequency, TF over GST control) | 1.25 fold enrichment (6-mer frequency, TF over GST control) | 1.24 fold enrichment (6-mer frequency, TF over GST control) | 1.28 fold enrichment (6-mer frequency, TF over GST control)
AATTTT | 1.36 fold enrichment (6-mer frequency, TF over GST control) | 1.3 fold enrichment (6-mer frequency, TF over GST control) | 1.23 fold enrichment (6-mer frequency, TF over GST control) | 1.22 fold enrichment (6-mer frequency, TF over GST control) | 1.14 fold enrichment (6-mer frequency, TF over GST control) | 1.23 fold enrichment (6-mer frequency, TF over GST control) | 1.2 fold enrichment (6-mer frequency, TF over GST control) | 1.13 fold enrichment (6-mer frequency, TF over GST control)
ATTCAA | 1.38 fold enrichment (6-mer frequency, TF over GST control) | 1.34 fold enrichment (6-mer frequency, TF over GST control) | 1.36 fold enrichment (6-mer frequency, TF over GST control) | 1.31 fold enrichment (6-mer frequency, TF over GST control) | 1.19 fold enrichment (6-mer frequency, TF over GST control) | 1.24 fold enrichment (6-mer frequency, TF over GST control) | 1.37 fold enrichment (6-mer frequency, TF over GST control) | 1.33 fold enrichment (6-mer frequency, TF over GST control)
TTGGCC | 1.08 fold enrichment (6-mer frequency, TF over GST control) | 1.09 fold enrichment (6-mer frequency, TF over GST control) | 1.01 fold enrichment (6-mer frequency, TF over GST control) | 1.06 fold enrichment (6-mer frequency, TF over GST control) | 1.12 fold enrichment (6-mer frequency, TF over GST control) | 1.02 fold enrichment (6-mer frequency, TF over GST control) | 1.05 fold enrichment (6-mer frequency, TF over GST control) | 1.05 fold enrichment (6-mer frequency, TF over GST control)
CCAACG | 1.29 fold enrichment (6-mer frequency, TF over GST control) | 1.1 fold enrichment (6-mer frequency, TF over GST control) | 1.08 fold enrichment (6-mer frequency, TF over GST control) | 1.13 fold enrichment (6-mer frequency, TF over GST control) | 1.13 fold enrichment (6-mer frequency, TF over GST control) | 1.1 fold enrichment (6-mer frequency, TF over GST control) | 1.09 fold enrichment (6-mer frequency, TF over GST control) | 1.22 fold enrichment (6-mer frequency, TF over GST control)
